Screening results: PubChem, National Center for Advancing Translational Sciences (NCATS)
Vaccinia Venus = vaccinia inhibition (Venus reporter); 330,000 tested, 0.46% active; Vaccinia virus Venus reporter expression, fluorescence; Potency, µM (series often up to 36.5 µM), for inactives: at the top dose activity change, negative = inhibition, hits mostly inhibitors; AID 720580; calls by dose curve; tested in A549 cells; note: potency is the fitted concentration of half-maximal effect; nearly all actives have a fitted effect of over 30% in size
HCMV antiviral = blocks human cytomegalovirus replication. HFF cells, HCMV-luciferase reporter, 72 h; hits give low values. activity change, negative = inhibition, % at 57.5 µM. 410,000 tested, 4.5% active. AID 1259415; in the data active = activity change below about -60%; inconclusive = no clear call, values can overlap the other calls; inactive = above about -39%
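Two compound doses tested in HFFs infected with HCMV-luciferase, MOI 1 PFU/cell, 72 h at 37C. Lysate luminescence read with OneGlo; data normalized against buffer-only and 10uM Salinomycin inhibitor controls.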
Vaccinia mCherry = inhibitors of vaccinia virus infection (mCherry reporter signal); Vaccinia virus mCherry reporter infection, fluorescence; Potency, µM (highest dose often 36.5 µM), for the others: at the highest dose activity change, negative = inhibition, most hits filed as inhibitors; 310,000 tested, 0.63% active; AID 720579; calls by dose curve; tested in A549 cells; note: potency is the fitted concentration of half-maximal effect; nearly all actives have a fitted effect of over 35% in size
FMDV antiviral = blocks foot and mouth disease virus; FMDV antiviral cell-based qHTS; Potency, µM (top dose mostly 57.9 µM), inactives show top-dose activity change, negative = inhibition, actives largely listed as inhibitors; 410,000 tested, 1.2% active; AID 1159524; calls by dose curve; tested in HEK293T cells; note: read-out not given here; potency is the fitted concentration of half-maximal effect; nearly all actives have a fitted effect of over 45% in size
Lassa entry inh = blocks Lassa virus binding to or entry into cells; Potency, µM (top dose mostly 37.9 µM), inactives show at the top dose activity change, negative = inhibition, most hits filed as inhibitors; Lassa virus pseudotype entry inhibition, cell reporter; 300,000 tested, 1.2% active; calls by dose curve; tested in HEK293 cells; note: potency is the fitted concentration of half-maximal effect; nearly all actives have a fitted effect of over 50% in size
MARV entry inh = inhibitors of Marburg virus binding or cell entry; Marburg virus pseudotyped entry inhibition, cell reporter; Potency, µM (doses to about 37.8 µM), without a hit: at the highest dose activity change, negative = inhibition, usual class: inhibitors; 300,000 tested, 1.8% active; AID 540276; calls by dose curve; tested in HEK293 cells; note: potency is the fitted concentration of half-maximal effect
* = called active by the depositor; [ ] = dose if it differs, or a comment. In the library only some 6.5% were active in any assay of this set; here they are far more common. % is set by controls: 0 for no effect and ±100 for the full control effect.

Results for Cc1ccc(-n2nnnc2-c2cnn(-c3ccc(F)cc3)c2C(F)(F)F)cc1 ?
HCMV antiviral: -70*; FMDV antiviral: inconclusive; Lassa entry inh: 15µM*; MARV entry inh: inconclusive

Results for O=C(NCCN1CCOCC1)c1ccccc1N1C(=O)[C@@H]2Cc3c([nH]c4ccccc34)C(c3ccc(F)cc3)N2C1=O (some centres undefined) ?
Vaccinia Venus: 2%; HCMV antiviral: -75*; Vaccinia mCherry: -9%; FMDV antiviral: -19%

What do the screens show for `CCOc1ccc(/C=C/C(=O)Nc2ccc3nc(N(CC)CC)cc(C)c3c2)cc1OC`?
Vaccinia Venus: -13%; HCMV antiviral: -31; Vaccinia mCherry: -20%; FMDV antiviral: -22%; Lassa entry inh: inconclusive; MARV entry inh: 11µM*

What do the screens show for `COC(=O)[C@H](CC(C)C)N(Cc1ccccc1)S(=O)(=O)N(Cc1ccc(OC)cc1)[C@@H](CC(C)C)C(=O)OC`?
Vaccinia Venus: 5%; HCMV antiviral: -66*; Vaccinia mCherry: -29%; FMDV antiviral: inconclusive

How did Cc1ccc(C)c(S(=O)(=O)c2nnn3c2nc(NC2CCCC2)c2sccc23)c1 do in these assays?
Vaccinia Venus: inconclusive; HCMV antiviral: -107*; Vaccinia mCherry: inconclusive; FMDV antiviral: inconclusive; Lassa entry inh: inconclusive

Results for COc1cc(CN2CCC(C(=O)NCC(C)(C)CN(C)C)CC2)ccc1OCc1ccccc1 ?
HCMV antiviral: -94*; FMDV antiviral: 14%

What do the screens show for `CC1CCN(S(=O)(=O)c2ccc(C(=O)Nc3nnc(-c4ccncc4)o3)cc2)CC1`?
Vaccinia Venus: -23%; HCMV antiviral: -88*; Vaccinia mCherry: inconclusive; FMDV antiviral: -12%; Lassa entry inh: inconclusive; MARV entry inh: inconclusive

What do the screens show for `COCCN1C(=O)C2=C(C1=O)C1N(C)c3ccccc3[C@@]13C[C@@H](CO)N(C(=O)c1ccc(Br)cc1)C3=N2` (some centres undefined)?
Lassa entry inh: inconclusive; MARV entry inh: -7%[14.2 µM]

What do the screens show for `C=CCn1cc(C(=O)NCc2cccnc2)c(=O)c2cc(S(=O)(=O)N(CC)CC)ccc21`?
Vaccinia Venus: -10%; HCMV antiviral: -61*; Vaccinia mCherry: -16%; FMDV antiviral: -11%

What do the screens show for `CC(C)C[C@H](N)c1nnc(SCc2ccc(Cl)cc2Cl)o1`?
Vaccinia Venus: 0%; HCMV antiviral: 9; Vaccinia mCherry: -6%; FMDV antiviral: -26%; Lassa entry inh: -20%[46.1 µM]; MARV entry inh: inconclusive

What do the screens show for `CN1CCN(C(c2ccc(F)cc2)c2sc3nc(-c4ccco4)nn3c2O)CC1` (centres undefined)?
Vaccinia Venus: 0%; HCMV antiviral: 4; Vaccinia mCherry: -5%; FMDV antiviral: -19%; Lassa entry inh: inconclusive

What do the screens show for `Cc1ccc(C2=NCC(C)n3nc4ccccc4c32)cc1` (centres undefined)?
HCMV antiviral: -9

What do the screens show for `O=C(COc1ccccc1/C=C1\SC(=S)NC1=O)Nc1ccc(F)cc1`?
Vaccinia Venus: -10%; HCMV antiviral: -28; Vaccinia mCherry: -13%; FMDV antiviral: inconclusive; Lassa entry inh: -4%[46.1 µM]; MARV entry inh: inconclusive

Results for CC1CC(C)(C)NC(=S)N1CCC(=O)Nc1ccc2c(c1)OCCO2 (centres undefined) ?
Vaccinia Venus: inconclusive; HCMV antiviral: 53; Vaccinia mCherry: inconclusive; FMDV antiviral: inconclusive; Lassa entry inh: 3.5µM*; MARV entry inh: 11µM*

What do the screens show for `CN1CC(O)C2=CC(=O)C(=O)C=C21` (centres undefined)?
Vaccinia Venus: -10%; Vaccinia mCherry: -2%; FMDV antiviral: -16%

Results for CCCCCC(O)(c1ccccc1)C(CN1CCOCC1)c1ccccc1 (centres undefined) ?
HCMV antiviral: -60*; FMDV antiviral: inconclusive

How did COc1ccccc1-c1ccnc(-n2ncc(C(=O)NCCc3cccnc3)c2C)n1 do in these assays?
Vaccinia Venus: 4%; Vaccinia mCherry: -12%; FMDV antiviral: 0%

How did O=C(Nc1ccc(NC(=S)NC(=O)c2ccco2)cc1)c1ccccc1 do in these assays?
Vaccinia Venus: 8%; HCMV antiviral: 10; Vaccinia mCherry: -10%; FMDV antiviral: 21%; Lassa entry inh: 5%[46.1 µM]; MARV entry inh: inconclusive
